Laboratory results published in PubChem BioAssay (EPA / NIEHS).
Activity calls are given as the source filed them. How the source made its calls: active means hit-call score of the fitted dose curve at least 0.9, where 1 is the maximum; inactive means score below 0.9.

Test system: TTR (gene 7276)
Assay: CCTE_GLTED_hTTR_0.125uM: CCTE's human Transthyretin (hTTR) Inhibition Assay, with 0.125uM TTR, Great Lakes Toxicology and Ecology Division (GLTED) Lab (AID 2284431);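 further: hits lower the fluorescence signal relative to DMSO baseline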
Procedure, shortened: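 Cell-free displacement of ANSA probe from 0.125uM TTR after 2 h incubation with chemical. Fluorescence read at 380 nm excitation/475 nm emission; loss of signal relative to DMSO indicates T4-site displacement.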

Compound | AC50
O=C(OCc1ccccc1)c1ccc(O)cc1 | 0.322 µM (active)
Oc1ccccc1Cc1ccccc1O | 3.62 µM (active)
CCCCCCCCCCCCc1ccc(O)cc1 | 1.62 µM (active)
O=C(OCCc1ccccc1)c1ccccc1 | 20.9 µM (active)
Oc1ccc(-c2ccccc2)c(Cl)c1 | 0.0353 µM (active)
CC1=NN(c2ccc(S(=O)(=O)O)cc2)C(=O)C1N=Nc1ccccc1 (stereo unspecified) | 5.69 µM (active)
CCCCCCCOC(=O)c1ccc(O)cc1 | 1.42 µM (active)
CCCCCC[C@@H](O)C/C=C\CCCCCCCC(=O)OCC(O)CO (stereo partly specified) | 13.5 µM (active)
O=S(=O)(O)c1ccc(N=Nc2c(O)ccc3ccccc23)cc1 | 0.258 µM (active)
O=C(Oc1ccccc1)c1ccccc1O | 4.91 µM (active)
COc1ccc(-c2coc3cc(O)cc(O)c3c2=O)cc1 | 0.335 µM (active)
COc1ccc(C(=O)c2ccccc2)c(O)c1 | 6.35 µM (active)
Cc1ccc(C)c(OCCCC(C)(C)C(=O)O)c1 | 0.499 µM (active)
CC(C)(c1ccccc1)c1ccc(Nc2ccc(C(C)(C)c3ccccc3)cc2)cc1 | 20.2 µM (active)
CCCCCCCCCCCC(=O)N(C)CC(=O)O | 21.4 µM (active)
CCCCCCOc1ccc(N)cc1 | 21.2 µM (active)
